T cruzi growth-1: T. cruzi intracellular proliferation inhibitors, primary screen, cell-based, beta-gal Tulahuen parasites, NIH3T3 host, luminescence | inhibition, % at 8.34 µM | 77,000 tested, 5.9% active | T. cruzi beta-gal in NIH3T3, GalScreen luminescence, 90 h;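 active means mean inhibition above about 93%, with at least 55% of replicates each passing it, limit read from the data, passing the limit was not always enough; inconclusive means only one of those two conditions holds; inactive means neither condition holds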
C diff growth: C. difficile growth inhibitors, primary screen, HTS; growth activity, negative = inhibition, % at 16 µg/mL (by protocol); Clostridium difficile clinical isolate growth, OD600, 24 h; hits give low values; 86,000 tested, 0.25% active;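 active means mean growth activity at or below -80% and every replicate also at or below -80%; inconclusive means mean at or below -80% but some replicate above -80%; inactive means mean growth activity above -80%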;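 further: 0% = DMSO wells and -100% = levofloxacin 16 µg/mL wells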
T cruzi growth-2: T. cruzi intracellular proliferation inhibitors, confirmation, cell-based, NIH3T3 host, beta-gal parasite, luminescence, cherry-pick | inhibition, % at 8.35 µM | AID 651739, 2012 | 5,600 tested, 72% active | shares compounds with T cruzi growth-1 | T. cruzi beta-gal in NIH3T3, GalScreen luminescence, 90 h;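 active means mean replicate inhibition above about 95% and at least 55% of replicates individually reaching it, limit read from the data; inconclusive means only one of the two criteria is met; inactive means neither criterion is met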
T cruzi growth-3: inhibitors of intracellular T. cruzi replication, confirmation, NIH3T3 host cells, beta-gal parasites, cherry-pick, set 2; shares compounds with T cruzi growth-1; T. cruzi beta-gal in NIH3T3, GalScreen luminescence, 90 h; inhibition, % at 2.09 µM; 5,600 tested, 21% active; AID 651740, 2012;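 active means mean inhibition above about 95%, with at least 55% of replicates also reaching it, limit read from the data; inconclusive means meets just one of the two conditions; inactive means meets neither condition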;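 further: plate controls were neutral control median for no effect and positive control median for full effect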
3T3 cytotox: cytotoxicity in mouse NIH/3T3 fibroblasts, confirmation, cytotoxicity control for T. cruzi proliferation inhibitor project, cell-based, cherry-pick, single point | shares compounds with T cruzi growth-1 | NIH/3T3 viability, CellTiter-Glo ATP luminescence, 90 h | cytotoxicity (signal decrease), % at 8.35 µM | 5,600 tested, 14% active;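 active means mean signal decrease across replicates above about 35% based on untreated-well scatter, with enough replicates individually passing, limit read from the data; inconclusive means no rule stated though some were filed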;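 further: 0% = median of neutral control wells and 100% = median of positive control wells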
3T3 cytotox 2: NIH/3T3 fibroblast cytotoxicity, confirmation, cytotoxicity control, cell-based, cherry-pick, single point, set 2; AID 651744, 2012; 5,600 tested, 56% active; NIH/3T3 viability, CellTiter-Glo ATP luminescence, 90 h; shares compounds with T cruzi growth-1; inhibition, % at 24.9 µM;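 active means mean loss of cell viability signal at or above a set limit, and enough replicates individually reaching it; inconclusive means meets only the mean limit or only the replicate share; inactive means meets neither condition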;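 further: 0% = median of neutral control wells and 100% = median of positive control wells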
An asterisk follows results filed as active; ? = inconclusive; · = no result given. Many of the other results were omitted from the sample, so hits are more common in it than they were.

SMILES	T cruzi growth-1	C diff growth	T cruzi growth-2	T cruzi growth-3	3T3 cytotox	3T3 cytotox 2
COc1ccc(C#Cc2cnc3c(c2)C(=O)N([C@@H](C)CO)C[C@@H](C)[C@H](CN(C)C(C)=O)O3)cc1	19	-1	·	·	·	·
CC(C)NC(=O)N1[C@@H](C#N)[C@H](c2ccc(C#CC3CCCCC3)cc2)[C@@H]1CO	100*	-13	105*	73	3	62*
C[C@@H]1CCCCO[C@H](CN(C)S(=O)(=O)c2cccs2)[C@H](C)CN([C@H](C)CO)C(=O)c2cc(NS(=O)(=O)c3ccc(Cl)cc3)ccc2O1	99*	3	102*	114*	-9	9
CC(C)CC#Cc1ccc2c(c1)O[C@H](CN(C)C(=O)NC1CCCC1)[C@@H](C)CN([C@H](C)CO)S2(=O)=O	79	10	·	·	·	·
C[C@@H]1CN([C@H](C)CO)C(=O)Cc2cc(NS(=O)(=O)c3ccccc3)ccc2O[C@@H]1CN(C)C(=O)Nc1ccc(C(F)(F)F)cc1	-2	-20	·	·	·	·
O=C(C[C@H]1C[C@@H]2c3cc(NC(=O)Nc4ccc(C(F)(F)F)cc4)ccc3O[C@@H]2[C@@H](CO)O1)NCc1cc(F)ccc1F	156*	14	81	11	9	-4
CC(C)CC#Cc1ccc2c(c1)O[C@@H](CN(C)Cc1ccccc1F)[C@@H](C)CN([C@H](C)CO)S2(=O)=O	?	·	97*	108*	0	105*
CNC[C@@H]1Oc2ncc(C#CC3CCCC3)cc2C(=O)N([C@@H](C)CO)C[C@@H]1C	96	4	·	·	·	·
COc1ccc(CN(C)C[C@H]2Oc3ccc(NC(=O)Nc4ccc(F)cc4)cc3C(=O)N([C@H](C)CO)C[C@@H]2C)cc1	·	-4	·	·	·	·
C[C@H]1CCCCO[C@H](CN(C)Cc2ccncc2)[C@@H](C)CN([C@@H](C)CO)C(=O)c2cc(NS(C)(=O)=O)ccc2O1	-9	-2	·	·	·	·
C[C@@H]1CN([C@@H](C)CO)S(=O)(=O)c2ccc(-c3ccncc3)cc2O[C@H]1CN(C)C(=O)C1CCCCC1	16	1	·	·	·	·
C/C=C/c1ccc([C@@H]2[C@H]3CN(S(=O)(=O)c4ccccc4)CCCCN3[C@H]2CO)cc1	84	-7	·	·	·	·
C[C@@H]1CCCCO[C@@H](CN(C)C(=O)Nc2ccc(C(F)(F)F)cc2)[C@H](C)CN([C@H](C)CO)C(=O)c2cc(NC(=O)NC3CCCCC3)ccc2O1	117*	3	104*	109*	-17	-17
C[C@H](CO)N1C[C@H](C)[C@@H](CN(C)Cc2cccc(F)c2)Oc2ncc(Br)cc2C1=O	5	1	·	·	·	·
CN(C)CC(=O)Nc1ccc2c(c1)[C@H]1C[C@@H](CC(=O)N3CCN(C)CC3)O[C@H](CO)[C@H]1O2	-12	0	·	·	·	·
COc1ccc2c3c([nH]c2c1)[C@H](CO)N(C(=O)CN(C)C)CC31CN(CC2CC2)C1	·	5	·	·	·	·
O=C(C[C@@H]1C=C[C@H](NC(=O)C2CCC2)[C@@H](CO)O1)NCc1ccccc1Cl	·	0	·	·	·	·
O=C(C[C@@H]1CC[C@@H]2[C@H](COC[C@@H](O)CN2C(=O)Nc2ccc(F)cc2)O1)NC1Cc2ccccc2C1	28	·	·	·	·	·
C[C@H]1CCCCO[C@H](CN(C)Cc2ccncc2)[C@@H](C)CN([C@@H](C)CO)C(=O)c2cc(NC(=O)Nc3ccc(C(F)(F)F)cc3)ccc2O1	99*	6	100*	93	22	83*
COc1ccc(S(=O)(=O)N(C)C[C@@H]2OCCCC[C@H](C)Oc3ccc(NC(=O)Nc4ccc(F)cc4)cc3C(=O)N([C@@H](C)CO)C[C@@H]2C)cc1	116*	2	108*	93	-17	-11
C/C=C/c1ccc([C@H]2[C@H](CO)N3CCCCN(C(=O)Nc4ccc(F)cc4)C[C@@H]23)cc1	90	44	·	·	·	·
C[C@@H]1CN([C@H](C)CO)C(=O)c2cc(NC(=O)c3ccncc3)ccc2O[C@@H]1CN(C)C	26	0	·	·	·	·
CCCN(C)C[C@@H]1Oc2ncc(-c3cccc(C(=O)N(C)C)c3)cc2C(=O)N([C@@H](C)CO)C[C@H]1C	15	-1	·	·	·	·
O=C(NCc1ccc2c(c1)OCO2)[C@@H]1[C@@H](CO)[C@@H]2Cn3c(cccc3=O)[C@H]1N2Cc1cccnc1	-6	·	·	·	·	·
C[C@H](CO)N1C[C@H](C)[C@H](CN(C)C(=O)Nc2cccc3ccccc23)OCCCC[C@H](C)Oc2ccc(NC(=O)Nc3ccc(F)cc3)cc2C1=O	?	-3	101*	71	0	0
SMILES	T cruzi growth-1	C diff growth	T cruzi growth-2	T cruzi growth-3	3T3 cytotox	3T3 cytotox 2
Cc1ccc(S(=O)(=O)N(C)C[C@H]2OCCCC[C@@H](C)Oc3ccc(NS(=O)(=O)c4ccccc4)cc3C(=O)N([C@@H](C)CO)C[C@@H]2C)cc1	?	8	105*	61	6	32*
CCC(=O)N[C@H]1C[C@@H]2O[C@@H](CO)CC[C@@H]2O[C@@H]1CCc1ccc(-c2cccc(OC)c2)cc1	·	-9	·	·	·	·
CC=Cc1ccc2n(c1=O)C[C@@H]1[C@@H](CO)[C@H](C(=O)NCC3CC3)N(CCC)[C@H]21 (mixture of isomers)	·	2	·	·	·	·
C[C@@H]1CN([C@H](C)CO)C(=O)CCCn2cc(nn2)CO[C@@H]1CN(C)C(=O)Nc1ccc(N2CCCCC2)cc1	-21	1	·	·	·	·
CN1c2ccc(Br)cc2[C@H]2[C@H](CCN2C(=O)C2CC2)[C@@H]1CO	10	-3	·	·	·	·
CO[C@H]1CN(C)C(=O)c2ccc(NC(=O)C3CCC3)cc2OC[C@H](C)N(CC2CCCCC2)C[C@H]1C	26	·	·	·	·	·
CO[C@@H](CN(C)S(=O)(=O)c1cccc(Cl)c1)[C@H](C)CN(C(=O)Nc1ccccc1F)[C@@H](C)CO	28	·	·	·	·	·
C[C@H]1CN([C@@H](C)CO)C(=O)Cc2cc(NC(=O)c3ccncc3)ccc2O[C@@H]1CN(C)Cc1ccc(C(=O)O)cc1	·	-1	·	·	·	·
Cc1ccc(-c2ccc3c(c2)O[C@@H](CN(C)Cc2ccccc2)[C@@H](C)CN([C@@H](C)CO)S3(=O)=O)cc1	124*	2	96*	107*	22	104*
Cc1ccc(S(=O)(=O)Nc2ccc3c(c2)C(=O)N([C@H](C)CO)C[C@H](C)[C@H](CN(C)S(=O)(=O)c2ccccc2)OCCCC[C@H](C)O3)cc1	113*	-6	113*	39	-1	-5
CO[C@H]1CN(C)C(=O)c2cc(NC(C)=O)ccc2OC[C@H](C)N(Cc2cc(F)ccc2F)C[C@@H]1C	21	·	·	·	·	·
COc1cccc(S(=O)(=O)N(C)C[C@H]2OCc3cn(nn3)CCCC(=O)N([C@H](C)CO)C[C@@H]2C)c1	?	-2	17	21	10	-5
O=C(CC1CC1)N1[C@H](CO)[C@@H]2c3ccccc3N(S(=O)(=O)c3ccccc3)C[C@@H]21	-5	3	·	·	·	·

Source: PubChem BioAssay
